# Laboratory results reported in PubChem BioAssay AID652257 (The Scripps Research Institute Molecular Screening Center, 2013).
# Screen size: about 370,000 compounds; about 4,800 (1.3%) were called active. Shown is part of a subset that was picked to be rich in actives. Unmarked numbers belong to inactive results.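 Rule for the calls: active = inhibition above about 21% made by adding two undisclosed values (limit read from the data); inactive = the rest.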
# Molecular target: Protein arginine N-methyltransferase 1 (Homo sapiens) (UniProt Q99873)
# Sequence (Q99873 whole entry, looked up): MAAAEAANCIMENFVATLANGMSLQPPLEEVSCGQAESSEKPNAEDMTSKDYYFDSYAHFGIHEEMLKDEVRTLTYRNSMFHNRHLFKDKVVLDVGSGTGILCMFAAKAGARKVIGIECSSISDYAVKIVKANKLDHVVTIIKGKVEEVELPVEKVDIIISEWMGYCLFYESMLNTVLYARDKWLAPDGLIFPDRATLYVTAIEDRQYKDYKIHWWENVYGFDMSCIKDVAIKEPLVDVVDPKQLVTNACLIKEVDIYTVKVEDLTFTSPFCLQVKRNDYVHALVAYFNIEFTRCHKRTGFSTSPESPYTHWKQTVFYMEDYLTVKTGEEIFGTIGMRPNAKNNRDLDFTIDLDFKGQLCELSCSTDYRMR
# Experiment: human PRMT1 activity-probe blockers – biochemical, fluorescence polarization, primary screen (AID 652257)
# Conditions: recombinant PRMT1, activity-based probe fluorescence polarization; at 2.79 µM; hits give high values
row,SMILES,inhibition
1,c1coc(CCNc2ncnc3ccc(-c4ccc5c(c4)OCO5)cc23)c1,15%
2,Cc1nc(NC(=O)C(C)(C)C)sc1[N+](=O)[O-],-3.06%
3,CCCCn1c(N)c(N(CCOC)C(=O)c2oc3ccc(OC)cc3c2C)c(=O)[nH]c1=O,-1%
4,COc1ccc(/C=C2/S/C(=N/N=C3\CC4CCC3(C)C4(C)C)NC2=O)cc1 (stereo not given),-3.61%
5,Cc1ccc(-n2c(N)c(C(=O)N3CCOCC3)sc2=S)c(C)c1,2.33%
6,COC(=O)C1CN(Cc2cn(Cc3ccc(F)cc3)nn2)CCS(=O)(=O)N1Cc1ccc(Cl)cc1 (stereo not given),-0.68%
7,O=C(Nc1cccc(S(=O)(=O)N2CCOCC2)c1)C12CC3CC(CC(C3)C1)C2,2.62%
8,O=C(/C=C/c1ccc([N+](=O)[O-])o1)NNC(=O)c1ccc(F)cc1,5.67%
9,CC(=O)C1(C(=O)Nc2nccs2)CC(c2ccccc2C(F)(F)F)=NO1 (stereo not given),5.04%
10,Cc1ccc2c(c1)c1ncnc(N3CCc4ccccc4C3)c1n2C,-0.03%
11,COc1cc(C2CC(=O)N3CN(Cc4ccccc4)CSC3=C2C#N)ccc1OCc1ccccc1 (stereo not given),38.8% (active)
12,COc1ccc(Cn2ccc3ccc(-c4ccc5ccn(Cc6ccccc6C)c5c4)cc32)cc1,5.02%
13,O=C(OCC(=O)N1CCCCCC1)c1cccc(Cl)c1Cl,-1.11%
14,O=C(c1ccncc1)N1CC[C@H]2[C@H](CCCN2Cc2ccc(F)cc2)C1,0.01%
15,COC(=O)C1=C(C)NC(=S)NC1c1ccc(OC)cc1 (stereo not given),-3.18%
16,CCOC(=O)c1ccc(N2C(=O)CC(N3CCN(C(=O)c4ccccc4)CC3)C2=O)cc1 (stereo not given),-1.22%
17,CCCn1c(C(O)c2cc(OC)ccc2OC)nc2ccccc21 (stereo not given),23.1% (active)
18,CCCCCCCCNS(=O)(=O)/C=C/c1cc(C)ccc1CNC(=O)OC(C)(C)C,-0.82%
19,C=C1c2c(Cl)ccc(O)c2C(O)=C2C(=O)[C@]3(O)C(O)=C(C(N)=O)C(=O)[C@@H](N(C)C)[C@@H]3[C@@H](O)C12 (stereo not given in full),44.5% (active)
20,CCOC(=O)c1ccc(NC(=S)N2CCN(c3ccccn3)CC2)cc1,-2.24%
21,N#CC1(NC(=O)COC(=O)Cc2n[nH]c(=O)c3ccccc23)CCCCC1,1.07%
22,COc1ccccc1CNC(=O)C1CCN(S(=O)(=O)c2ccc3c(c2)CC(C)N3C(=O)C2CC2)CC1 (stereo not given),0.46%
23,O=C(CSc1nc2ccccc2nc1N1CCCCC1)N1CCN(S(=O)(=O)c2cccc([N+](=O)[O-])c2)CC1,0.86%

row,SMILES,inhibition
1,CN(C)C(=O)N=NC(=O)N(C)C,27.4% (active)
2,C=CCNC(=S)NNC(=O)COc1c(Cl)cc(Cl)cc1Cl,1.94%
3,COc1ccc([C@H]2OC(=O)C[C@H]2C(=O)N2CCN(c3ccccc3F)CC2)cc1OC,-4.27%
4,C=C(C)C#CC(Cc1ccccc1)N(CC1CC1)/C(N)=N/C(=O)OCc1ccccc1 (stereo not given),-3.31%
5,COc1cc(-c2nnn(CC(=O)NCc3ccccc3)n2)cc(OC)c1OC,2.73%
6,FC(F)(F)c1cccc(NC(=S)OC2CCC23CCC(c2ccccc2)CC3)c1 (stereo not given),-5.1%
7,COC(=O)c1ccc(CNC(=O)Cn2cc(C)c(=O)[nH]c2=O)cc1,3.88%
8,COc1ccc(C#CCNCc2ccc(OC)cc2OC)cc1,0.44%
9,O=C(COC(=O)COc1cc(Cl)c(Cl)cc1Cl)NC1CC1,0.44%
10,CCC(C)(C)NC(=O)C(c1cccc(OC)c1OC)N(CC(C)C)C(=O)CCC(=O)Nc1cc(C)on1 (stereo not given),-2.2%
11,CC1CCN(C(=S)c2ccc(-c3ccc(Cl)cc3Cl)o2)CC1,31.8% (active)
12,COCC(=O)N[C@@H]1C[C@@H]2O[C@@H](CO)CC[C@@H]2O[C@@H]1CCc1ccc(-c2ccccc2)cc1,0.28%
13,COC(=O)c1c(C)oc2ccc(N(C(=O)Oc3ccccc3)S(=O)(=O)c3ccccc3)cc12,1.53%
14,Cc1ccc(S(=O)(=O)N2CCN(C)CC2)cc1C(=O)NC1CCCCC1,3.5%
15,Cc1ccc(-c2ccc(/C=C(\C#N)C(N)=S)o2)c([N+](=O)[O-])c1,34.7% (active)
16,Cc1ccc(OCc2nnc(SC/C=C/c3ccccc3)n2Cc2ccco2)cc1,-0.38%
17,CN(C)CC(=O)N[C@@H]1C[C@@H]2O[C@H](CO)CC[C@@H]2O[C@@H]1CCc1ccc(C#Cc2ccccc2)cc1,-0.26%
18,O=C(CSc1ccc(/C=N/NC(=O)c2cccc(F)c2)o1)Nc1ccccc1,2.86%
19,CC(C)(C)NC(=O)C(c1cccnc1)N(C(=O)c1cnco1)c1ccc(C(C)(C)C)cc1 (stereo not given),1.45%
20,CC1CC1C(=O)OCC(=O)Nc1cccc(F)c1 (stereo not given),2.32%
21,O=C(NN1C(=O)C2C3C=CC(O3)C2C1=O)c1ccccc1 (stereo not given),-3.32%
22,CCOC(=O)c1ccccc1NC(=O)c1c(N)n(C)c(=O)[nH]c1=O,1.71%
23,CCOc1cnc(C(=O)NNC(=O)c2ccccc2Br)o1,0.46%

row,SMILES,inhibition
1,Cc1cc(S(=O)(=O)NC2CCCC2)ccc1-n1cnnn1,3.87%
2,COc1ccc(CN2C/C(=C/c3ccccc3)N3C(=O)C[C@@H](c4ccccc4)N=C23)c(OC)c1,0.52%
3,CCOc1ccc(N(CC(=O)NCCc2ccc(F)cc2)S(=O)(=O)c2ccccc2)cc1,1.75%
4,CC(NC(=O)CSc1nc2c(cc1C#N)CN(C)CC2)c1ccccc1 (stereo not given),37.7% (active)
5,Nc1nc(CC(=O)CSc2ccc(Cl)cc2)nc(Nc2ccc(F)cc2)n1,-4.39%
6,NC(=O)c1ccc(NC(=O)COC(=O)c2c3c(nc4ccccc24)/C(=C\c2ccc4c(c2)OCO4)CCC3)cc1,141% (active)
7,Cc1cccc(NC(=O)CSc2nnc(CCNC(=O)OC(C)(C)C)o2)c1C,-1.24%
8,Cc1cccc(Oc2c([N+](=O)[O-])c(=O)n(C)c3ccccc23)c1,30% (active)
9,CCC(=O)c1c(CC)c2n3c1=CC[C@H]3CC(Br)C=2 (stereo not given in full),0.28%
10,O=C(CN1CCN(c2ccc(O)cc2)CC1)Nc1ccc(-c2ccccc2)cc1,21.2% (active)
11,CC(=O)NC1C(Oc2ccc(C=O)cc2)OC(COC(C)=O)C(OC(C)=O)C1OC(C)=O (stereo not given),-2.72%
12,C=CCN1C(=O)[C@H](CC(=O)N2CCN(C(=O)OCC)CC2)[C@@]2(C(=O)OCC)CCCC=C12,0.65%
13,CCc1ccccc1N1C(=O)C2C3CC(=O)C(c4ccccc43)C2C1=O (stereo not given),-4.03%
14,COC(=O)c1c(-c2ccc(OC)cc2)c2c(c3c4ccccc4n(S(=O)(=O)c4ccc(C)cc4)c13)C(=O)N(C)C2,3.01%
15,COc1ccc(CCNC2=CC(=O)CC(C)(C)C2)cc1,-4.15%
16,O=C1C(Cl)=C(Oc2ccccc2)C(=O)c2ccccc21,88.5% (active)
17,CC(NC(=O)Nc1ccccc1)C(c1cccs1)N1CCN(c2ccccc2)CC1 (stereo not given),0.36%
18,Nn1c(SCC(=O)Nc2ccc(S(N)(=O)=O)cc2)nnc1-c1n[nH]c2c1CCC2,0.39%
19,O=S1(=O)c2ccc(Br)cc2OC[C@H](Cc2ccccc2)N1Cc1cn(Cc2ccccc2)nn1,4.16%
20,CC1CCN(C(=S)c2cccc(O)c2)CC1,3%
21,Clc1ccc(-n2c(COc3ccccc3)nnc2SCc2nc3ccccc3[nH]2)cc1,4.16%
22,O=C(NC(=S)N1CCN(Cc2ccccc2)CC1)c1ccccc1,0.22%
23,CCn1c2ccccc2c2cc(NC(=O)CSc3nnc(-c4ccccc4)n3-c3ccc(C)cc3)ccc21,-1.61%

row,SMILES,inhibition
1,CCOC(=O)C1=C(CSc2nnnn2C)N(C)C(=O)NC1c1ccccc1 (stereo not given),-1.87%
2,O=C1CC(c2ccc3c(c2)OCO3)N=C2N(CC3CC3)C/C(=C/c3ccccc3)N12 (stereo not given),-0.31%
3,Cc1nc2ccc(S(=O)(=O)NCC(=O)O)cc2s1,36.9% (active)
4,NNC(=O)c1oc2nc(-c3ccccc3)cc(-c3ccco3)c2c1N,-3.39%
5,Cc1cc(C(=O)OCC(=O)N2C(C)CCCC2C)c2ccccc2n1 (stereo not given),7.6%
6,CC(=O)N1CCc2cc(Br)cc(S(=O)(=O)CCC(=O)Nc3c(C)n(C)n(-c4ccccc4)c3=O)c21,4.6%
7,C#CCNC(=O)C[C@H]1C[C@@]2(C(=O)OC)C(=C[C@H](C(C)C)O[C@@H]2C2CC2)N(Cc2ccco2)C1=O,-1.6%
8,CC(C)(C)c1ccc(CSc2nnc(-c3cccs3)o2)cc1,-1.14%
9,CC1(c2ccccc2Cl)NC(=O)N(CC(=O)NC(=O)NCc2ccco2)C1=O (stereo not given),5.3%
10,Cc1sc(NC(=O)c2ccc3ncsc3c2)c(C(N)=O)c1C,33.8% (active)
11,O=C(NC(Cc1c[nH]c2ccccc12)C(=O)O)/C(=C/c1ccco1)NC(=O)c1ccccc1 (stereo not given),25.5% (active)
12,CCOC(=O)N1CCN(C(=O)C[C@H]2C[C@@]3(C(=O)OC)C(=C[C@H](C(C)(C)C)O[C@@H]3C)N(Cc3ccc(Cl)cc3Cl)C2=O)CC1,1.72%
13,c1ccc(CN2CCC(N=C3NN=C(c4ccc5c(c4)OCCO5)CS3)CC2)cc1,27.6% (active)
14,CCc1c(O)nc(SCC(=O)Nc2ccccc2)n(C(C)CC)c1=O (stereo not given),17%
15,O=c1[nH]c2ccccc2n2c(-c3ccccc3)nnc12,85.2% (active)
16,CN(C(=O)CN1CCN(c2cc(-c3ccc(OCc4ccccc4)cc3)ncn2)CC1)c1ccccc1,-1.91%
17,Cc1cc(C)cc(C(=O)NC2C(=O)N3C(C(=O)O)=C(CSc4nnc(C)s4)CSC23)c1 (stereo not given),39.9% (active)
18,Cc1ccc(C(NC(=O)N2CCCC2)C(Cl)(Cl)Cl)cc1F (stereo not given),-0.94%
19,NC(=S)NN=Cc1ccc(OC(=O)COc2cc(Cl)c(Cl)cc2Cl)cn1,47.2% (active)
20,COc1ccc(CN(CCN2CCOCC2)C(=O)c2ccc(C)cc2)cc1OC,2.63%
21,NS(=O)(=O)c1ccc(NC(=O)COC(=O)c2c3c(nc4ccccc24)/C(=C\c2ccc4c(c2)OCO4)CCC3)cc1,139% (active)
